# Assay results published in PubChem BioAssay AID2284376 (EPA ToxCast).
# Values joined by “and” are separate entries in the source; they are usually repeats but may differ in a detail not shown here. Equal values may be shown once. Active and inactive are the calls of the source. Rule for the calls: active = hit-call score of the fitted dose curve at least 0.9, where 1 is the maximum; inactive = score below 0.9.
# Molecular target: Peroxisome proliferator-activated receptor gamma (Homo sapiens) (UniProt P37231)
# Sequence (P37231 whole entry, looked up): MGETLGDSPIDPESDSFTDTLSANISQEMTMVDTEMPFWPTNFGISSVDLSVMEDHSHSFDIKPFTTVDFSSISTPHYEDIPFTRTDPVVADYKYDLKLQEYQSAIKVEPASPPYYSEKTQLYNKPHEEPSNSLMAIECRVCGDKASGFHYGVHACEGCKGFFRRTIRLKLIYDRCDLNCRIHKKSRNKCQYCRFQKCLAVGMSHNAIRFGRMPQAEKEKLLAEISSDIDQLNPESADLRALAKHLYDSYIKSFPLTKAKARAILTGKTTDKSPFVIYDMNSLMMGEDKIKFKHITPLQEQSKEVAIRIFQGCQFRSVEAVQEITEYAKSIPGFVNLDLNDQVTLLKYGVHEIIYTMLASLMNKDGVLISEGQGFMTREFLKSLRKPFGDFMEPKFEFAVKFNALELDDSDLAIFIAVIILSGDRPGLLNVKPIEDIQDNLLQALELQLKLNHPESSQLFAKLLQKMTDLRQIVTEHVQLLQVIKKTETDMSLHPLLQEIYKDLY
# Experiment: ERF_TW_NR_COA_hPPARG: Eurofins (ERF) Nuclear Receptor (NR) Functional Coactivator Assay for human Peroxisome Proliferator-activated Receptor gamma (PPARg) Agonism, conducted at Taiwan lab site
# Method: ERF_TW_NR_COA_hPPARG is a biochemical, single-readout assay that uses extracted gene-proteins in a cell-free assay. Measurements were taken 16 hours after chemical dosing in a 96-well plate. See PPARgamma Human NHR Functional Agonist Coactivator Assay, Panlabs.ERF_TW_NR_COA_hPPARG is an assay component calculated from the ERF_TW_NR_COA_hPPARG assay. It is designed to measure FRET using a type of binding reporter as detected by fluorescence intensity of rosiglitazone with fluorimetry technology.Data from the assay component ERF_TW_NR_COA_hPPARG was analyzed at the assay endpoint, ERF_TW_NR_COA_hPPARG, in the positive analysis fitting direction relative to DMSO as the negative control and baseline of activity. Using a type of binding reporter, gain-of-signal activity can be used to understand changes in binding as they relate to gene PPARG. To generalize the intended target to other relatable targets, this assay endpoint is annotated to the nuclear receptor intended target family, where the subfamily is non-steroidal.
# Human recombinant PPARgamma receptors expressed in insect cells are used. Test compound and/or vehicle is incubated with the 2 nM receptors and coactivator peptide for 180 minutes at room temperature. Determination of the amount of complex formed is read spectrofluorimetrically (excitation: 337 nm, emission: 520/490 nm). Test compound-induced increase fluorescence by 50 percent or more (>/=50%) relative to 1 uM GW1929 response indicates possible PPARgamma receptor agonist activity. Test compound-induced inhibition of 5 nM GW1929-induced fluorescence response by 50 percent or more (>/=50%) indicates receptor antagonist activity.
Compound,outcome,AC50
NC(=O)c1nc(-c2cccc(-c3cc(F)ccc3OCC(F)(F)C(F)(F)F)c2)n[nH]1,inactive,–
O=C(CC(=O)C(F)(F)C(F)(F)C(F)(F)F)c1cccs1,–,44.4 µM (active) and 43.2 µM (active)
O=C(O)CCC(F)(F)C(F)(F)C(F)(F)F,inactive,–
